The values below come from the OligoGym collection.
Note: reference of the scale not given here.

In the first experiment the target is PLS1. As to the kind of experiment: pooled miR-30 sensor sort-seq; sequence = guide strand. The conditions noted are these: shRNA.
TTAAGAGTCTGATTGACCCATT: the sensor-assay potency score (higher = more potent) was -0.779. On to TTAACAATGCAATCAGAGCTTC, for which the sensor-assay potency score (higher = more potent) was -0.361. Take TATCTTTGCTTTTTAATTCTTG: the sensor-assay potency score (higher = more potent) is -0.576.

A further experiment deals with PLTP. The experiment is described as above. The conditions noted are these: shRNA.
Turning to TCATACACCTTCTTGAAGGTTC, the sensor-assay potency score (higher = more potent) was -0.197. Same read-out and setting: next, TCATACACCTTCAAGAACCAGT: 0.217; TTGAAGCATCAGCTCCTGCTGT: 0.293; TTCTTCTCAATCACCTCTCGCA: -0.149.

Turning to ACATTGGACACTTTCATCCGTC, the sensor-assay potency score (higher = more potent) came out at 0.0628.

Turning to TTGGACACTTTCATCCGTCCAG, the sensor-assay potency score (higher = more potent) is -0.0718. Take ATAGATTCGGAACCTGCGCAGG: the sensor-assay potency score (higher = more potent) was -1.18. The same measure, in the same setting: next, TTGAGCAGGACCGTCCCTGCGT: -0.0816; TACACCTTCAAGAACCAGTAGA: -0.191; TTGGAATAGATTCGGAACCTGC: -0.704. For TTAAATTGGGTACAGCTTCAAA, the sensor-assay potency score (higher = more potent) was -1.22. For TACAGCTTCAAATCCCGTCTTC, the sensor-assay potency score (higher = more potent) was -0.171.
